# Paper PMC4336329 (PLoS ONE, 2015)
# In all, about 310,000 compounds went through this assay and about 14,000 (4.5%) showed an effect of 50% or more. The effect is printed as a negative number. The sample as a whole holds a higher share of strong results than the screen did.
# Molecular target: human ether-à-go-go-related gene (hERG) potassium channel (human, UniProt Q12809)
# Assay: primary screen, population patch clamp on CHO cells stably expressing hERG; higher = less effect of the substance
# 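Further: peak tail current of the secondary pulse compared with the same well before compound.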
# Chain of human ether-à-go-go-related gene (hERG) potassium channel (Q12809 whole entry, looked up): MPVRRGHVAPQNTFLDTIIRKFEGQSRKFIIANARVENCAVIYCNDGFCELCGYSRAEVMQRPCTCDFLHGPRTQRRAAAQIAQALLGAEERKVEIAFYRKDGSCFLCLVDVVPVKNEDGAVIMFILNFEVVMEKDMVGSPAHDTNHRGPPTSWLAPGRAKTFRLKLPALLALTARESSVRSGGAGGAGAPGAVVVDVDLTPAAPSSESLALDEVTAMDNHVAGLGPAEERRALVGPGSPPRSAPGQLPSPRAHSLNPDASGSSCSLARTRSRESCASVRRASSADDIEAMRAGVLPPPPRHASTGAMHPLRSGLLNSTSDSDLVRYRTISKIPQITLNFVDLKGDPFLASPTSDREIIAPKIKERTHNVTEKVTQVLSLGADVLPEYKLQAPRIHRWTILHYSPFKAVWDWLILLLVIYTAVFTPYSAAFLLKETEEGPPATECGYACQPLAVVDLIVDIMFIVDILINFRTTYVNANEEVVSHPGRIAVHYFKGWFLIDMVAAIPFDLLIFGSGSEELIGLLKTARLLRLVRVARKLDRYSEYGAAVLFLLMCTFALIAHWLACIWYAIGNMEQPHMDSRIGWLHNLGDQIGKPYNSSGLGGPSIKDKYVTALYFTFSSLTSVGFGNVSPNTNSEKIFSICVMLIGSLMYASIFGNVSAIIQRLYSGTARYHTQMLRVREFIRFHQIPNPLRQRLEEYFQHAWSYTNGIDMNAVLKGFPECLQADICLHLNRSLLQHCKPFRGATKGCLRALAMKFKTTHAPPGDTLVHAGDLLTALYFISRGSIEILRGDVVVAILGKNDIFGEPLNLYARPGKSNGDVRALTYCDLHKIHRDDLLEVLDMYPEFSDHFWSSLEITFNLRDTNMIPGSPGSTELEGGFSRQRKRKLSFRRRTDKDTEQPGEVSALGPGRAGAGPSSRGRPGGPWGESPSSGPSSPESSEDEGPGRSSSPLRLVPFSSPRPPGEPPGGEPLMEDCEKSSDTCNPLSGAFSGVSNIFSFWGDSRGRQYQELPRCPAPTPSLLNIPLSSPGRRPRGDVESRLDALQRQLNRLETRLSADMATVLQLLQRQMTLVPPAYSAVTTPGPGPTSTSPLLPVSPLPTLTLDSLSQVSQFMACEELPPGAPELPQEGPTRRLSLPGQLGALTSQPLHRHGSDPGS
row,Structure (SMILES),"hERG current change (%, negative = inhibition) at 10uM [%]"
1,CCn1c(SCC(=O)NCCc2ccccc2)nnc1-c1cccs1,-27.6
2,C[C@]1(C(=O)NCCCNc2ncc(C(F)(F)F)cc2Cl)C=C[C@@H](Cc2ccccc2)N1C(=O)c1ccccc1,7.01
3,COc1ccc(CN2CCC(n3nccc3NC(=O)CCCc3ccccc3)CC2)cc1C,-93.3
4,COCC1CCCN(Cc2nc(-c3ccc4c(c3)OCO4)no2)C1 (stereo not shown),-5.71
5,CCN1CCN(C(C)C(=O)Nc2c(C)n(C)n(-c3ccccc3)c2=O)CC1.O=C(O)C(=O)O (stereo not shown),18.6
6,CCc1ccc(CN(C)C(=O)c2cc(S(=O)(=O)N3CCOCC3)ccc2N2CCCC2)cc1,-50.1
7,CCCC(=O)Nc1ccc(-c2cn3cccnc3n2)cc1,3.08
8,COc1cc2c(cc1OC)[C@@]13CCN4CC5=CCO[C@H]6CC(=O)N2[C@H]1[C@H]6[C@H]5C[C@H]43,-8.03
9,NC(=O)Cn1cc(C(=O)c2ccccc2F)c2ccccc21,25.1
10,CCCn1c(NC(=O)C2CCN(C(=O)c3ccccc3C)CC2)nc2ccccc21,-16
11,COc1ccc(CN(C)CC(O)COc2ccc(C(=O)c3ccccc3)cc2)c(OC)c1OC (stereo not shown),-63.7
12,COc1ccc(CNCC(O)(c2ccc(F)cc2)c2ccc(F)cc2)cc1,-67.3
13,Cc1ccc(-n2nc(C)c3c(C)c(CCC(=O)NCc4ccccc4)c(C)nc32)cc1,10.5
14,Cc1cc(NC(=O)CN2CCCCC2)no1.O=C(O)C(=O)O,18.8
15,CC(C)(C)NC(=O)CSc1nc2ccccc2c(=O)[nH]1,11.7
16,CCC(C)C(NC(=O)OCc1ccccc1)C(=O)OCN1C(=O)c2ccccc2C1=O (stereo not shown),-2.01
17,CCCc1nnc(SCC(=O)Nc2ccc(OCC)cc2)n1N,-3.79
18,Cc1cc(NC(=O)CN2CCCC(C)C2)no1.O=C(O)C(=O)O (stereo not shown),10.7
19,O=C(CN1CCN(c2ccccc2)CC1)Nc1ccc(OCc2ccccc2)cc1,2.44
20,COc1ccc(-c2[nH]ncc2CN2C[C@@H]3CCC[C@H]2C3)c(F)c1,8.16
21,Cc1c(C(=O)N(Cc2ccccc2)Cc2cccs2)cnn1-c1ccc(Cl)cc1,-3.32

row,Structure (SMILES),"hERG current change (%, negative = inhibition) at 10uM [%]"
1,COCCNC(=O)c1cccc(OC2CCN(Cc3ccc(OC(F)F)cc3)CC2)c1,-73.5
2,NC(=O)CC1Nc2cccc3cccc(c23)NC1=O (stereo not shown),8.93
3,COc1cc(NC(=O)C/C(C)=N/NC(=O)c2cccc(O)c2)c(OC)cc1Cl,-8.16
4,CC(NC(=O)CSc1nnc(CC(=O)Nc2ccc(Cl)c(Cl)c2)n1C)c1ccccc1 (stereo not shown),4.55
5,CCN(CC(=O)Nc1c(F)cccc1F)C(=O)CSc1ccc(F)cc1,-14.3
6,NC(=O)c1ccccc1N=Cc1cccnc1,-21
7,O=C(NCCS(=O)(=O)N1CCN(c2ccccc2F)CC1)c1ccco1,-16.5
8,Cc1[nH]c2ccccc2c1/C=N/NC(N)=S,2.1
9,CCCCC(CC(O)COCCC)C(=O)NN (stereo not shown),16.1
10,O=C(Nc1c(C(=O)N2CCC(N3CCCCC3)CC2)oc2ccccc12)c1c(F)cccc1F,-51.7
11,CCCCCCCCCCOC(=O)Cn1c(COc2cccc(OC)c2)[n+](C)c2ccccc21.[Cl-],-76.7
12,Br.CC(C)CC1CC(C)(c2csc(NNC(=O)c3ccccc3)n2)OC1=O (stereo not shown),-74.5
13,C1CN(CCN2CCOCC2)CCN1,21
14,Cl.OC(CN1CCOCC1)CN(c1ccccc1)c1ccccc1 (stereo not shown),-28.5
15,COc1ccc(C2c3c(ncn(CCN4CCOCC4)c3=N)Oc3ccc4ccccc4c32)cc1 (stereo not shown),-47.2
16,COc1ccc(CNC(=O)N2CCN(c3ccc(F)cc3)CC2)cc1,-6.24
17,CS(=O)(=O)N1CCC(C(=O)c2cccc(Cl)c2)CC1,-0.907
18,CCS(=O)(=O)c1ccc(O)c(NC(=O)COc2ccc(Br)cc2)c1,-3.73
19,CC1Cc2ccccc2N1c1ncnc(N)c1[N+](=O)[O-] (stereo not shown),-24.2
20,CN1CCN(c2nc3c(c(=O)[nH]c(=O)n3C)n2Cc2ccc(Cl)cc2)CC1,-15.5
21,CCc1ccc(OC)c(S(=O)(=O)Nc2ccccc2C)c1,3.86

row,Structure (SMILES),"hERG current change (%, negative = inhibition) at 10uM [%]"
1,O=C(CCS(=O)(=O)c1cccc2nsnc12)N1CCN(c2ccccc2F)CC1,-30.3
2,Cc1ccc(N(C)S(=O)(=O)c2ccc(-c3cnc(C4CC4)o3)cc2)cc1,8.38
3,CCOC(=O)c1ccc(N2C(=O)c3n[nH]c(C)c3C2c2cccnc2)cc1 (stereo not shown),-17.2
4,COc1ccc(OCC(=O)N2CCN(C(=O)c3ccc([N+](=O)[O-])cc3)CC2)cc1,-67.2
5,Brc1ccc(OCCN2CCOCC2)cc1,4.54
6,CC1(C)CC(C)(c2ccc(O)cc2O)N(c2cccc(Cl)c2)C(=S)N1 (stereo not shown),2.04
7,COc1ccccc1NC(=O)c1cnc2c(-c3ccccc3)c(C)nn2c1C,3.15
8,O=C(Nc1cccc(Cl)c1)N1CCN(C/C=C/c2ccccc2)CC1,-68.5
9,COC(=O)c1ccc(CNC(=O)COC(=O)C2CC3C=CC2C3)cc1 (stereo not shown),11.2
10,Cc1cc(C(=O)N/N=C/c2sc(N3CCOCC3)nc2-c2ccccc2)c(C)o1,8.26
11,CN1CCC(OC(=O)c2ccc(Cl)cc2Cl)CC1.Cl,-55.9
12,NC(=O)CCCSc1nc2ccccc2[nH]1,13.3
13,Cc1nc2ccn(Cc3ccccc3)c(=O)c2cc1C(=O)N1CCN(c2ccccc2)CC1,-74
14,O=C1C2CCCCN2C(=O)N1CCN1CCN(c2ccc([N+](=O)[O-])cc2)CC1 (stereo not shown),-71.5
15,Nc1cccc2c1C(=O)N(CCOc1ccccc1F)C2=O,20.2
16,CC(=O)Nc1ccc(S(=O)(=O)N2CCN(C(=O)Cc3ccccc3)CC2)cc1,-1.44
17,CN1/C(=C\C(=O)CSc2nnc(N)s2)C(C)(C)c2ccccc21,0.532
18,CC(=O)N1CCN(C(=S)c2ccc([N+](=O)[O-])cc2)CC1,-3.4
19,CN1CCN(c2ccc(NC(=O)c3ccc(Br)o3)cc2)CC1,-16.2
20,CCOc1ccc(NC(=O)Cn2nc(C(N)=O)c3ccccc3c2=O)cc1S(=O)(=O)N1CCCC1,0.537
21,Cc1sc2ncnc(N3CCN(S(=O)(=O)c4ccccc4)CC3)c2c1C,-18.6

row,Structure (SMILES),"hERG current change (%, negative = inhibition) at 10uM [%]"
1,COC(=O)CCSCC(=O)Nc1cc(C)on1,-14.4
2,COc1ccc(N2CCN(S(=O)(=O)c3ccc4c(c3)CCCC4)CC2)c([N+](=O)[O-])c1,6.51
3,CCN1CCN(c2nc(-c3ccccn3)nc3ccccc23)CC1,-56.3
4,CCOC(=O)C1=C(N)Oc2cc(O)ccc2C1c1cccc([N+](=O)[O-])c1 (stereo not shown),-11.3
5,CCCCn1nc(NC(=O)COC)c2cc3cc(OC)ccc3nc21,-53.2
6,O=C(Nc1ccnn1C1CCN(Cc2cccc(OCCO)c2)CC1)C1CCOC1 (stereo not shown),-2.98
7,CC(C)CN(Cc1cc2ccccc2[nH]c1=O)C(=O)c1cccnc1,-1.54
8,Cc1onc(-c2ccccc2Cl)c1C(=O)N1CCC(C)CC1,4
9,CCC(COC)NCc1cn(-c2ccc(OC)cc2)nc1-c1cccc(F)c1 (stereo not shown),-70.3
10,CN(C)S(=O)(=O)c1cccc(C(=O)N(Cc2ccc(F)cc2)Cc2ccco2)c1,-52.3
11,Cc1ccc(NC(=O)CN2CCCCCC2)cc1[N+](=O)[O-],23.1
12,O=C(NC1CCSc2ccccc21)c1ccc([N+](=O)[O-])cc1 (stereo not shown),-40.3
13,Cn1nccc1C(=O)Nc1ccn(C23CC4CC(CC(C4)C2)C3)n1,-11.6
14,COc1ccc(S(=O)(=O)N2CCC(C(=O)NCC3CCCO3)CC2)cc1C (stereo not shown),9.95
15,COc1ccc(NC(=O)c2ccc(NCCCN3CCOCC3)c([N+](=O)[O-])c2)cc1,-3.71
16,O=C(NC1CCCCC1)N1CCC(c2nc3ccc(Cl)cc3[nH]2)CC1,-34.3
17,COc1ccc(C(=O)C2CCCN(Cc3ccc4nonc4c3)C2)c(OC)c1 (stereo not shown),-66.7
18,Cc1ccc(NC(=S)Nc2ccc(OC(F)F)c(Cl)c2)cc1Cl,16.5
19,Cc1ccc2c(CN3CCN(Cc4ccccc4)CC3)cc(=O)oc2c1C,-55.3
